Most compounds without a hit are left out; they make up all but 3.1% or so of the library.
PLK1 PBD block: qHTS for Inhibitors of PLK1-PDB (polo-like kinase 1 - polo-box domain): Primary Screen; Serine/threonine-protein kinase PLK1 (Homo sapiens), P53350; Plk1 PBD binding of FITC phosphopeptide, fluorescence polarization; 360,000 tested, 2.8% active; Potency, µM, hits mostly inhibitors; further: series mostly up to about 57 µM; nearly all actives have a fitted effect of over 65% in size
Tb PFK inh: qHTS Assay to Find Inhibitors of T. brucei phosphofructokinase. 330,000 tested, 0.17% active. T. brucei PFK, ADP-Glo luminescence. AID 485367, 2010. Potency, µM (series often up to 57.5 µM), usual class: inhibitors. ATP-dependent 6-phosphofructokinase (Trypanosoma brucei brucei), O15648; further: nearly all actives have a fitted effect of over 60% in size
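1.25 nM PFK with 0.5 mM F6P and 0.1 mM ATP in 0.1 M TEA pH 8.0, 5 mM MgCl2, incubated 45 min at room temperature; ADP measured by ADP-Glo luminescence; compounds titrated up to 57 uM.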
VDR inh: Inhibitors of the vitamin D receptor (VDR): qHTS; Vitamin D3 receptor (Homo sapiens), P11473; VDR-SRC2-3 peptide fluorescence polarization, 2 h; Potency, µM, usual class: inhibitors; 400,000 tested, 0.93% active
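Inhibition of the VDR/SRC2-3 peptide interaction is quantified by fluorescence polarization. Compounds (23 nl, pintool) incubate with the reagents for 2 hours at ambient room temperature.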
TDP1 inh: qHTS Assay for Inhibitors of Tyrosyl-DNA Phosphodiesterase (TDP1). Tyrosyl-DNA phosphodiesterase 1 (Homo sapiens), Q9NUW8. recombinant TDP1, AlphaScreen DNA substrate cleavage. Potency, µM (top dose mostly 130 µM), actives largely listed as inhibitors. 350,000 tested, 0.28% active. AID 485290, 2010; further: nearly all actives have a fitted effect of over 40% in size
Target sequence (Q9NUW8 whole entry, looked up): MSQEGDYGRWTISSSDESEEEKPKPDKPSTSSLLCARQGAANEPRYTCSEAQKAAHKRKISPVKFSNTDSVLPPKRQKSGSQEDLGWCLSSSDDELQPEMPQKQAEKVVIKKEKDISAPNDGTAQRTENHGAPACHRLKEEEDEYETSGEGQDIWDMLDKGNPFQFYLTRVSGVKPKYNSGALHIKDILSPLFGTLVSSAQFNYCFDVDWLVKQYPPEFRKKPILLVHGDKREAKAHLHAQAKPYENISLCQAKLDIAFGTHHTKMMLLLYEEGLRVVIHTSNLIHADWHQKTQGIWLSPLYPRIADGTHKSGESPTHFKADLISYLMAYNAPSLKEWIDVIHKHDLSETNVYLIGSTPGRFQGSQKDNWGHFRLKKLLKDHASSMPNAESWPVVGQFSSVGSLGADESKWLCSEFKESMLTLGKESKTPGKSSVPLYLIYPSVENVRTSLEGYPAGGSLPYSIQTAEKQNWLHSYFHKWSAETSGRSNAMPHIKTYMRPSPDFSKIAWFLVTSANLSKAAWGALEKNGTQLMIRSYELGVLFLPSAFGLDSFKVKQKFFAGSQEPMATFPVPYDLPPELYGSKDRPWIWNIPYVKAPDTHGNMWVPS
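AlphaScreen read-out: signal falls as enzyme removes the 3' tyrosine-FITC from a 5'-biotinylated DNA oligo (15 nM, 5 min, RT). Enzyme was E. coli-made recombinant Tdp1 at 1 nM, exposed to compound for 15 min beforehand; beads 10 ug/ml, 10 min.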
S-ASM inh: Inhibitors of Secretory Acid Sphingomyelinase (S-ASM): qHTS; Sphingomyelin phosphodiesterase (Homo sapiens), P17405; placental ASM, HMU-PC fluorogenic substrate, 60 min; Potency, µM (titrated, usually from 57.5 µM), most hits filed as inhibitors; 340,000 tested, 0.006% active
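qHTS format. ASM enzyme prepared from human placenta hydrolyses the fluorogenic substrate HMU-PC0 (9 uM final) over 60 min at 37 °C after a 10 min compound preincubation.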
Pin1 inh: qHTS Assay to Find Inhibitors of Pin1. Potency, µM (top dose mostly 115 µM), most hits filed as inhibitors. AID 504891, 2011. Peptidyl-prolyl cis-trans isomerase NIMA-interacting 1 (Homo sapiens), Q13526. 390,000 tested, 0.009% active. Pin1 FP peptide displacement, HiFluor488, 10 min; active means well fitted inhibition curve with a large enough effect in the polarisation, with a control signal flat, not every such curve was filed as active; inconclusive means small, poorly fitted or top-dose-only effect, or effect the other way, or a change in a side signal; inactive means no such curve, though single readings can be large or run the other way; the % refers to the polarisation
A number is an active result; i = inactive; ? = inconclusive; nt = not tested or not shown; [ ] = remark or other dose. Unless noted, the call rests on the fitted dose curve; in most records, active means well fitted curve in the direction sought with a large enough effect; inconclusive means small, poorly fitted or top-dose-only effect, or another doubt; inactive means no such curve, though single readings can be large; an effect the other way counts as inactive or inconclusive.

SMILES	PLK1 PBD block	Tb PFK inh	VDR inh	TDP1 inh	S-ASM inh	Pin1 inh
CCOc1ccccc1CNC(=O)c1ccc(CS(=O)Cc2cccc(Cl)c2)o1 (stereo unspecified)	nt	nt	i	i	nt	i
CC(C(=O)N1CCCCC1)N(C)CC(=O)Nc1ccc(Cl)cc1 (stereo unspecified)	12µM	i	?	i	i	i
Cc1cccc(-c2nn(C(=S)Nc3ccccc3)cc2-c2ccnc3ccccc23)n1	nt	nt	?	i	nt	nt
O=C(O)Cc1sc(Nc2ccccc2)nc1-c1ccc(Cl)cc1	21µM	i	i	i	i	i
C=CCCN(C(C)C(=O)OC)S(=O)(=O)c1ccccc1Br (stereo unspecified)	nt	nt	i	i	nt	i
Oc1ccc(NCc2ccc(OCc3ccccc3)cc2)cc1	i	i	89µM	i	i	?
COc1ccc(N(C(=O)/C=C\C(=O)Nc2ccc(Cl)cc2)C(C(=O)NCc2ccco2)c2ccc(C)cc2)cc1 (stereo unspecified)	nt	nt	i	i	nt	i
C#Cc1ccc2c(c1)C(=O)N(C)Cc1c(C(=O)OCCCOC(=O)c3ncn4c3CN(C)C(=O)c3cc(C#C)ccc3-4)ncn1-2	nt	nt	i	i	nt	nt
O=C1N=c2ccccc2=C1c1sc(=S)n(NC(=O)c2cccc(O)c2)c1O	i	i	i	i	?	i
O=C(CC(=O)Nc1ccc(Cl)cc1Cl)Nc1ccc(Cl)cc1Cl	29.9µM	i	i	nt	i	i
O=C(Cc1ccc(Cl)cc1)NN1C(=O)c2ccccc2C1=O	27µM	i	i	i	i	i
CC(C)c1ccc(NC(=O)c2ccc(=O)n(Cc3ccccc3)c2)cc1	nt	nt	i	i	nt	i
Cc1ccc(Cl)cc1N1CCN(C(=O)c2ccc(C)c(-n3c(C)nc4cccnc43)c2)CC1	nt	nt	i	i	nt	?
COc1cccc(/C=C2\SC(=S)N(C(Cc3ccccc3)C(=O)O)C2=O)c1 (stereo unspecified)	34µM	i	?	i	i	?
Cc1ccc(CSC2=Nc3ccccc3C3=NC(CC(=O)NC4CCCCC4)C(=O)N23)cc1 (stereo unspecified)	nt	nt	i	i	nt	i
COc1ccccc1-n1c(N)c(C(N)=O)sc1=S	19µM	i	i	i	i	i
CCOC(=O)[C@]12Cc3c(cc(OC)c(OC)c3OC)[C@H]1N(Cc1ccccc1)C(=O)c1cc(OC)ccc12	7.5µM	nt	nt	nt	nt	nt
O=C(N/N=C/c1ccncc1)c1cc2ccccc2o1	i	i	i	i	i	i
CCN(CC)S(=O)(=O)c1ccc(Cl)c(C(=O)Nc2ccc(Cl)cc2[N+](=O)[O-])c1	i	i	i	i	i	i
S=c1[nH]c2ccc(Cc3ccc4[nH]c(=S)[nH]c4c3)cc2[nH]1	21.2µM	i	i	i	i	i
O=C(Oc1ccc(C(=S)N2CCOCC2)cc1)c1ccccc1[N+](=O)[O-]	i	i	i	nt	i	i
COc1ccc(NC2=CC(=O)CC(C)(C)C2)cc1	i	i	i	nt	i	i
COc1ccc(C(=O)NC(=S)Nc2ccc(S(N)(=O)=O)cc2)cc1	i	i	i	i	i	i
CCCCOc1ccc(Cc2c(COCC)[nH]c(=S)[nH]c2=O)cc1	i	i	i	i	i	i
COCCN(C(=S)Nc1c(C)cc(C)cc1C)C(C)c1cccnc1 (stereo unspecified)	6µM	?	45µM	i	i	i
SMILES	PLK1 PBD block	Tb PFK inh	VDR inh	TDP1 inh	S-ASM inh	Pin1 inh
COCCn1c(SCCCc2ccccc2)nc2c1c(=O)[nH]c(=O)n2C	?	i	i	i	i	i
Cn1c(SCC(=O)Nc2nncs2)nnc1C1CC1	?	i	i	8.91µM	i	?
COc1ccc(CNC(=O)C(C)n2nc(C)c3c(C)n(-c4ccc(C)cc4)nc3c2=O)cc1 (stereo unspecified)	21µM	i	?	i	i	i
COc1ccc(N2CCN(Cc3cccn3-c3nnc(N4CCN(C5CCCCC5)CC4)s3)CC2)cc1	nt	nt	i	i	nt	i
COc1cc(C(=O)Nc2nnc(CC(C)C)s2)c([N+](=O)[O-])cc1OC	i	i	i	i	i	i
COc1nnc(-c2ccc(N3CCCCC3)c(NC(=O)c3ccccc3Cl)c2)c2ccccc12	nt	nt	i	i	nt	i
Cc1ccc(-c2nn(-c3ccccc3)cc2C=C2SC(=S)N(CCS(=O)(=O)O)C2=O)cc1	11µM	nt	nt	nt	nt	nt
COC(=O)c1ccccc1S(=O)(=O)N1CCc2nc(-c3ccccc3)c3c(c2C1)CO[C@@H](C)C3	nt	nt	nt	i[12.3 µM]	nt	nt
CC(C)(C)OC(=O)C1=NOC2(C=CC(=O)C=C2)C1	nt	nt	28µM	i	nt	nt
O=C(N/N=C/c1cc(Cl)c(O)c(Cl)c1)c1cc2c(ccc3ccccc32)o1	24µM	i	i	i	i	?
Cc1cccc(N2CCN(C(=O)Cn3nc(Cc4cccnc4)c4ccccc4c3=O)CC2)c1C	nt	nt	i	i	nt	i
CCCCCOC(=O)CSc1nc2c(c(=O)[nH]c(=O)n2C)n1CCc1ccccc1	21µM	i	?	i	i	i
CCCN1CNc2c(c(=O)[nH]c(=S)n2CCc2cccc(C)c2C)C1	nt	nt	i	i	nt	i
COc1cccc(Cn2c(CNC(=O)c3cc([N+](=O)[O-])ccc3Cl)nc3cccnc32)c1	nt	nt	i	i	nt	i
Cn1nnnc1SCC(=O)N1CCc2ccccc21	i	i	i	nt	i	i
COCCNC(=S)Nc1ccc(N2CCOCC2)c(S(=O)(=O)Nc2ccc(Cl)cc2)c1	2.38µM	nt	nt	nt	nt	nt
CCC(=O)Nc1nnc(S(=O)(=O)N(C)Cc2ccco2)s1	27µM	i	?	i	i	i
COc1ccc(-c2nc(-c3cccnc3)no2)cc1OC	i	i	i	i	i	i
Cc1cc(C)c(NC(=O)COCc2cc(-c3cccs3)on2)c(C)c1	nt	nt	i	i	nt	i
Cc1ccc(C(=O)c2cn(Cc3cccc(Cl)c3)c3nc(C)ccc3c2=O)cc1	nt	nt	i	i	nt	?
CC(C)(C)c1ccc(Nc2nc(C#N)nc(NC3CCCC3)n2)cc1	nt	nt	nt	i	nt	i
N#C/C(=C\c1ccc(OCc2ccc(Br)cc2)cc1)C(=O)Nc1cccc(C(=O)O)c1	21µM	i	?	22µM	i	nt
CCC(C)NC(=O)C1c2ccccc2C(=O)N1Cc1cc(OC)ccc1OC (stereo unspecified)	i	i	i	i	i	i
C=C(C(=O)OCC)C(=O)c1ccccc1	nt	nt	i	i	nt	nt
